In the supplement of paper PMC11001985:
Unmarked numbers belong to inactive results.

compound: C#CCNC(=O)CCSSCCC(=O)NCCc1ccc(C=O)c(C=O)c1; test: lysine labeling ratio R10:1 (500 µM / 50 µM probe), SILAC-ABPP in living cells; higher = lower intrinsic lysine reactivity toward the probe, active = 2 or less; conditions: HeLa; probe concentrations 500 vs 50 µM
Method in brief: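 An alkyne-tagged lysine probe with a disulfide linker labelled living HeLa cells in PBS at room temperature at either 50 µM or 500 µM, using SILAC light and heavy cells in forward and reverse label swaps. Lysates were mixed, clicked to biotin-azide, trypsin-digested, enriched on neutravidin, DTT-released, alkylated and measured by LC-MS/MS on a TIMS-TOF Pro. Each lysine's R is the filtered median high-probe/low-probe MS1 peptide ratio, combined as the median over forward and reverse replicates, with 20 as the upper limit.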

Chain of UniProt Q15149 (Q15149 whole entry): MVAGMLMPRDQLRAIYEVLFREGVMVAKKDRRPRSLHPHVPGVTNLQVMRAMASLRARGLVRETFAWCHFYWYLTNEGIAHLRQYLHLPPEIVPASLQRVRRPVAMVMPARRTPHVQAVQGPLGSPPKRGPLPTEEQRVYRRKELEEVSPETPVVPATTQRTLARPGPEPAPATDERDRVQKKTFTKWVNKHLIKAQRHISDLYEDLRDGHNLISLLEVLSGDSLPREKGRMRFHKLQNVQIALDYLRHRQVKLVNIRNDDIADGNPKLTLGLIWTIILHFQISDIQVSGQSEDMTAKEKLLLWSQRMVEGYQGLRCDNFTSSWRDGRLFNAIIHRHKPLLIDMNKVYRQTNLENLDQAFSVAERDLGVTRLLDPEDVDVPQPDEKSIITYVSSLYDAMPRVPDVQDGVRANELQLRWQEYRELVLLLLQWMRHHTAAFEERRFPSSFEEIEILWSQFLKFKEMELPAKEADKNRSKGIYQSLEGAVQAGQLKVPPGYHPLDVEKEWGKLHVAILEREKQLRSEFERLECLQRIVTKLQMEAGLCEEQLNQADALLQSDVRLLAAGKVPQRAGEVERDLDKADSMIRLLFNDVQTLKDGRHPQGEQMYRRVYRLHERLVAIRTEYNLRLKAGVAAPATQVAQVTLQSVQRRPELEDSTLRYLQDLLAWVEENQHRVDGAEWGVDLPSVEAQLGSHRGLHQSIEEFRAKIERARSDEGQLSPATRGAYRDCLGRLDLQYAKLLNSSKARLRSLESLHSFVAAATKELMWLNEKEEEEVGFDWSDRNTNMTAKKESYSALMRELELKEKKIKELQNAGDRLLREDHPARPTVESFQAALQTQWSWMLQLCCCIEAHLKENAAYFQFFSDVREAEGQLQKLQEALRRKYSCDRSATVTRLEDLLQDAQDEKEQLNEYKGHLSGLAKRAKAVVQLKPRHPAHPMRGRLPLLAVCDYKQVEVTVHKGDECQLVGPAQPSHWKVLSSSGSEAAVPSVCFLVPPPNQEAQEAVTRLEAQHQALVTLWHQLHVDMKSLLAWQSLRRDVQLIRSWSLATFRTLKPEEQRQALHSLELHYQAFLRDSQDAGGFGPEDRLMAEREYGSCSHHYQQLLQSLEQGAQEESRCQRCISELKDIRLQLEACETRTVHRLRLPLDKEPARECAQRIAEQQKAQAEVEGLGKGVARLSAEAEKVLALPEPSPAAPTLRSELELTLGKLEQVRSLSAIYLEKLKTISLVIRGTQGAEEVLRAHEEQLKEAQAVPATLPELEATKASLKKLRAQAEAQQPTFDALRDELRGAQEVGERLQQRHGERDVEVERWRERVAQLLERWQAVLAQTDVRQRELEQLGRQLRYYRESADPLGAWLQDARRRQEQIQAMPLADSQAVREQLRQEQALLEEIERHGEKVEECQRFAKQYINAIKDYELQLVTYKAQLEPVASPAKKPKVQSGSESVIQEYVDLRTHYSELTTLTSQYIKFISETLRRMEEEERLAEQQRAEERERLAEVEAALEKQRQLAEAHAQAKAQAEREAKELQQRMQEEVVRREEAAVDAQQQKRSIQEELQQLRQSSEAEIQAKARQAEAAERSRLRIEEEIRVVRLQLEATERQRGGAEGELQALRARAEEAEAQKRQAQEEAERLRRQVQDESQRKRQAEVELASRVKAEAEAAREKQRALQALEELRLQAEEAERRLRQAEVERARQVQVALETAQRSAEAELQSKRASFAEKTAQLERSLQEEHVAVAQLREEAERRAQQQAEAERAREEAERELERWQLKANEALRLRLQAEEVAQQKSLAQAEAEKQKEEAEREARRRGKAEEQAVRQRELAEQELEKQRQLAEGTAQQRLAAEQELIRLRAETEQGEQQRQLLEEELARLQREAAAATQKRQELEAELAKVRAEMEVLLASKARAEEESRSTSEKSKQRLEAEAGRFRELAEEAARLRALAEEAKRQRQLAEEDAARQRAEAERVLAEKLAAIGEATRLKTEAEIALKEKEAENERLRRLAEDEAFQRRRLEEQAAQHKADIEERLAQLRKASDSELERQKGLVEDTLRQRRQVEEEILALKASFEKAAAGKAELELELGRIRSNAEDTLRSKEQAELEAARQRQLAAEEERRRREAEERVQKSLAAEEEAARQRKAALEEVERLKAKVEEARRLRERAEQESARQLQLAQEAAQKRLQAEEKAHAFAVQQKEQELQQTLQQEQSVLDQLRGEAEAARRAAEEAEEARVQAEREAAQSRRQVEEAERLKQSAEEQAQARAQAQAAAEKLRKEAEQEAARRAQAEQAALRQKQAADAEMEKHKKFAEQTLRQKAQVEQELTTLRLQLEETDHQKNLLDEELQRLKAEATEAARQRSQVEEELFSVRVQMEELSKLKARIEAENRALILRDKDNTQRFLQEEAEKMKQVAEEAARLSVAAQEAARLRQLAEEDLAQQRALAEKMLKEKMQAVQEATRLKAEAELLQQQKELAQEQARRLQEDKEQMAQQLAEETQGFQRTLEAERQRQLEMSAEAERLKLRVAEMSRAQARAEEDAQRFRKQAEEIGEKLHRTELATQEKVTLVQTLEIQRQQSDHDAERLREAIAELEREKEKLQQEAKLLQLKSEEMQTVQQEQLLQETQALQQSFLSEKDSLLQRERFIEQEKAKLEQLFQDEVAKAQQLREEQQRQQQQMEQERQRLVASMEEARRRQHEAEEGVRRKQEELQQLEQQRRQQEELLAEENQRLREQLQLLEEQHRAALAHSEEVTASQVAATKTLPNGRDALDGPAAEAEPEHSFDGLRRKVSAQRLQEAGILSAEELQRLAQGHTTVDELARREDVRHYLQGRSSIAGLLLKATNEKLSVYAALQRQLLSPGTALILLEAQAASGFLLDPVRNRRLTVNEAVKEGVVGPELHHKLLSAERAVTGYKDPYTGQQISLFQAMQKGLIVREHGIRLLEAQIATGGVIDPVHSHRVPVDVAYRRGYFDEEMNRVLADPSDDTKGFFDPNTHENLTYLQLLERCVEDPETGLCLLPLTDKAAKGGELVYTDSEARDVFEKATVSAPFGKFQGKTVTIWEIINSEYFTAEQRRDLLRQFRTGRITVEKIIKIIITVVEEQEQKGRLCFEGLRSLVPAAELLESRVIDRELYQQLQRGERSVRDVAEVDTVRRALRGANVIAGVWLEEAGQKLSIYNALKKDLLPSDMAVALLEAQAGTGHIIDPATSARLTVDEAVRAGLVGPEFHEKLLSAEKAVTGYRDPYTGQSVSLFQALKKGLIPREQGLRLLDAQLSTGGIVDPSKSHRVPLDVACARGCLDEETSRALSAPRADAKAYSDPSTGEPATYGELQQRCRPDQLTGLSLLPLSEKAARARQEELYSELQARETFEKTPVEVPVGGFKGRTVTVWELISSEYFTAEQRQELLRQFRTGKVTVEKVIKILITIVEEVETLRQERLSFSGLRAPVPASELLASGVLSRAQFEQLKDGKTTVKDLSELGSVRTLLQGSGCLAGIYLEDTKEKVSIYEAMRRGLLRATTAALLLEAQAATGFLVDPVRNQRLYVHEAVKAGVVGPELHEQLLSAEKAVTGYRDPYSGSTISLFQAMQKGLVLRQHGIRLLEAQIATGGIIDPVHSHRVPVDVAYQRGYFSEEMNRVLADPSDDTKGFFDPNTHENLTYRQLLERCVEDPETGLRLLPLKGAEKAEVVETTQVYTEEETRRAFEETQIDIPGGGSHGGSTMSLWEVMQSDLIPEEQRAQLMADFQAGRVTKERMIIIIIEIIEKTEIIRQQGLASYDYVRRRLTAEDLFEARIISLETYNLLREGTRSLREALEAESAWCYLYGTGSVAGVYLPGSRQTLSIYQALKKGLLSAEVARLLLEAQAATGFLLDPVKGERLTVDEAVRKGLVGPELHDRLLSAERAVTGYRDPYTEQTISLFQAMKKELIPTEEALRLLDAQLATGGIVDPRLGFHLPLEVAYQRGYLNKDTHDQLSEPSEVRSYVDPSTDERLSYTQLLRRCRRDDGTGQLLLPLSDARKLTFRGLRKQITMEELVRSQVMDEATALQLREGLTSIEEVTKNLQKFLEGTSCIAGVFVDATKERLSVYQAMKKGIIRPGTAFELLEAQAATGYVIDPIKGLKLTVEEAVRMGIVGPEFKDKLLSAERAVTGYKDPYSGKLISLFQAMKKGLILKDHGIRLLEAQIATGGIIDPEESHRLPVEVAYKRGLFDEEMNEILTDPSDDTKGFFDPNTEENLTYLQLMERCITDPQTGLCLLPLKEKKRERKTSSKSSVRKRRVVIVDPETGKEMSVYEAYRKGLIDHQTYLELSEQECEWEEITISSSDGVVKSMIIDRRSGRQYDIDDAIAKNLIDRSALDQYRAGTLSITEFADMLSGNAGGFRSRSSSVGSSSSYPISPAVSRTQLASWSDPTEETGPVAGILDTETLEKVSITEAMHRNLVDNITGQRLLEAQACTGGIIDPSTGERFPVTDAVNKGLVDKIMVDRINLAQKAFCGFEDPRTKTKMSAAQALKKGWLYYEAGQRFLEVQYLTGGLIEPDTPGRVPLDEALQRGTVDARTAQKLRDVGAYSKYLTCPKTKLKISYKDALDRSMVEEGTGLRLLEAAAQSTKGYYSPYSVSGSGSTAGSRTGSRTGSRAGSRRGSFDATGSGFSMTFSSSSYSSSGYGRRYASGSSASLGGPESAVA
Chain of UniProt P12004 (P12004 whole entry): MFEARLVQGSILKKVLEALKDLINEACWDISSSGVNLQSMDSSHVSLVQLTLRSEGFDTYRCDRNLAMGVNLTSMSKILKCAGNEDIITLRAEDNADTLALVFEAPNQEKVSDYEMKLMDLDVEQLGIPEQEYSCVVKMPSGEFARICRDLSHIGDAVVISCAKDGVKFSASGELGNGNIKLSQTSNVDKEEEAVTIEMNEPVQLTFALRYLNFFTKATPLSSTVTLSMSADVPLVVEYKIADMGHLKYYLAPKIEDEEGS

| Target | lysine labeling ratio R10:1 |
| --- | --- |
| SPTAN1 (lysine site: K241) (UniProt Q13813) | 7.04 |
| FH (lysine site: K66) (UniProt P07954) | 2.79 |
| UniProt Q9NYU2 (lysine site: K356) | 1.45 (active) |
| UniProt P02533 (lysine site: K328) | 11.3 |
| PCNA (lysine site: K254) (UniProt P12004) | 1.56 (active) |
| UniProt Q15149 (lysine site: K2903) | 2.51 |
| UniProt Q15149 (lysine site: K4480) | 1.74 (active) |
| SEMA3C (lysine site: K158) (UniProt Q99985) | 5.63 |
| TFRC (lysine site: K344) (UniProt P02786) | 9.15 |
| CD109 (lysine site: K471) (UniProt Q6YHK3) | 2.01 |
| NUMA1 (lysine site: K925) (UniProt Q14980) | 2.01 |
| G6PD (lysine site: K497) (UniProt P11413) | 3.47 |
| UniProt P05787 (lysine site: K352) | 9.16 |
| HNRNPL (lysine site: K538) (UniProt P14866) | 1.29 (active) |
| ITGAV (lysine site: K889) (UniProt P06756) | 1.08 (active) |
| UniProt P62701 (lysine site: K106) | 2.28 |
| HNRNPU (lysine site: K343) (UniProt Q00839) | 3.69 |
